Vc quorum ag: induces V. cholerae light production without autoinducers; V. cholerae BH1578 lux reporter, luminescence, 6 h; activation, % at 18.7 µM; actives 0.16% (n = 350,000); in the data active means activation mostly above about 9.7%, no sharp cut-off
TcdB GH inh: inhibitors of Clostridioides difficile toxin B glycohydrolase. actives 0.24% (n = 350,000). TcdB glycohydrolase enzymatic assay, plate reader. P18177. inhibition, % at 9.99 µM; in the data active means inhibition above about 10%
Yp Topo-I inh: Y. pestis Topo-I inhibition via cleavage products. AID 504884. activity, % at 10 µM. Y. pestis Topo-I cleavage product accumulation, plate reader. actives 0.064% (n = 360,000); in the data active means activity above about 50%, passing the limit was not always enough
PfHsp40 yeast: rescue of PfHsp40-mediated yeast toxicity. S. cerevisiae expressing PfHsp40, growth rescue, ATP luminescence. actives 0.68% (n = 340,000). growth rescue, % at 12.5 µM. AID 504582; in the data active means growth rescue above about 28%, passing the limit was not always enough;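 further: yeast W303a lacking pdr1 and pdr3 grown in galactose medium; growth measured after three days at 30 °C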
VHR inh abs: inhibitors of human VHR1 phosphatase (DUSP3); P51452; recombinant VHR phosphatase, pNPP absorbance; inhibition, % at 13.3 µM; actives 0.52% (n = 290,000); AID 1654; in the data active means inhibition above about 50%
Target sequence (P51452 whole entry, looked up): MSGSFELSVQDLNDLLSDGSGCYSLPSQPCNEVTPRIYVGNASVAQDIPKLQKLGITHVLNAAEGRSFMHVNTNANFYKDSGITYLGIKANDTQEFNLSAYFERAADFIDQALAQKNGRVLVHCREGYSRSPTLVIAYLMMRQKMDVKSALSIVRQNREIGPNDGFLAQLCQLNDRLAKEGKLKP
BioA inh: blocks M. tuberculosis BioA enzyme activity. actives 0.096% (n = 360,000). inhibition, % at 9.99 µM. purified M. tuberculosis BioA enzyme, plate reader; in the data active means inhibition above about 40%
An asterisk follows results filed as active; i = inactive; ? = inconclusive; / = no result shown; ! = repeats disagree. Sampled rows, rich in hits. Any-hit rate of the full collection: about 1.2%.

SMILES | Vc quorum ag | TcdB GH inh | Yp Topo-I inh | PfHsp40 yeast | VHR inh abs | BioA inh
O=C(CNC(=O)c1ccccc1)OCc1cccc(Br)c1 | -0.3 | 1.0 | 13.0 | 1.6 | 28.6 | /
Cc1ccc(C2=NS(=O)(=O)N(C)C(C(=O)NCc3ccccn3)=C2)cc1 | -0.2 | 5.7 | 0.9 | 1.0 | 17.3 | -1.8
Cc1[nH]c2ccc3ncccc3c2c1C | 0.0 | / | -5.6 | -0.9 | -7.0 | /
Cc1ccc(S(=O)(=O)c2c(C)cc(C)nc2Cl)cc1 | 0.2 | / | 9.7 | -0.8 | -0.9 | /
CC(C)CC#Cc1ccc2c(c1)O[C@H](CN(C)CC1CC1)[C@H](C)CN([C@@H](C)CO)S2(=O)=O | / | -2.5 | / | / | / | -0.7
O=[N+]([O-])c1ccc(Nc2ccccc2)c2nonc12 | -0.3 | -0.4 | -1.3 | -0.9 | 2.4 | 6.3
CC1CCCC(C)N1CC(O)COCC1COc2ccccc2O1 (stereo not drawn) | i | / | 6.7 | -1.5 | 55.2* | -0.5
O=C(CCNC(=O)c1ccc(Br)cc1)NCc1ccco1 | i | 0.6 | -0.4 | 0.4 | / | -0.5
C/C(=N\NS(C)(=O)=O)c1ccccc1 | 16.7* | / | -4.0 | ? | 21.3 | -0.3
COc1ccc(C#Cc2c(-c3ccccc3)n(-c3ccccc3)c3ccc(CO)cc23)cc1 | i | 0.9 | -3.5 | 65.4* | / | -1.7
C[C@@H]1CN([C@H](C)CO)C(=O)Cc2cc(NC(=O)Cn3cnnn3)ccc2O[C@@H]1CN(C)S(=O)(=O)c1ccc(Cl)cc1 | / | 0.5 | / | / | / | /
Cc1ccc(C2=NS(=O)(=O)N(C)C(C(=O)NCc3cccs3)=C2)cc1 | -0.2 | 19.0* | 7.0 | 0.2 | 17.3 | 1.0
CC(C)COC(=O)CCn1[nH]c(=O)c2ccccc2c1=O | i | / | 0.5 | -0.4 | -9.1 | -1.8
Cn1ncc(Br)c1C(=O)N/N=C/c1cccc(OC2CSC2)c1 | -0.1 | 31.0* | 20.3 | -1.2 | -1.5 | /
N=C1CCCN1CC(=O)c1ccc(Br)cc1 | -3.4 | / | -1.9 | 45.6* | 28.2 | /
Cc1ccc(S(=O)(=O)N[C@H]2C=C[C@H](CC(=O)N3CCN(c4ccccc4)CC3)O[C@H]2CO)cc1 | / | -0.3 | / | / | / | 0.7
CC(=O)Oc1cccc(N2C(=O)c3ccc(C(=O)Nc4cccnc4)cc3C2=O)c1 | -1.1 | -0.7 | -9.6 | -0.9 | 13.1 | /
CN(C)C(=O)c1ccc(NC(=O)c2sccc2-c2ccccc2)cc1 | -0.4 | 0.5 | 2.4 | 1.3 | 56.9* | 2.8
Cn1c(=O)c(C(=O)NNC(=O)c2ccccc2Br)c(O)c2ccccc21 | 1.2 | -0.6 | 12.0 | -1.5 | 42.9 | -1.3
Cc1ccccc1-n1c(C)cc(/C=C(\C#N)C(=O)NCC2CCCO2)c1C (stereo not drawn) | -0.6 | / | 5.5 | 30.3* | -5.5 | 14.8
COCCNC(=O)c1cc2c(s1)-c1ccc(Cl)cc1SC2 | i | 1.1 | 13.9 | 2.6 | 10.4 | -0.7
COC(=O)c1cnc(NNC(=O)c2ccc([N+](=O)[O-])cc2)nc1C(F)(F)F | -0.3 | 0.5 | -3.1 | 63.0* | -0.3 | /
CC(C)c1ccccc1N=C1SCCCN1C(=O)c1cccc(N2C(=O)CCC2=O)c1 | i | -1.7 | -6.5 | 0.3 | / | /
Cc1cc([N+](=O)[O-])cc(/C=N/n2c(C)nc3ccccc3c2=O)c1O | i | 1.9 | -0.1 | 191.8* | 13.1 | /
C(=N\Nc1ncnc2sc3c(c12)CCC3)/c1ccncc1 | -1.9 | / | -3.7 | -0.6 | 50.2* | 0.6
SMILES | Vc quorum ag | TcdB GH inh | Yp Topo-I inh | PfHsp40 yeast | VHR inh abs | BioA inh
O/N=C/c1cccc[n+]1CCCCCC[n+]1ccccc1/C=N/O | -1.4 | -0.3 | 1.0 | 0.0 | 60.0* | -0.7
O=C(COC(=O)Cc1c[nH]c2ccccc12)Nc1ccccc1 | -0.2 | -2.1 | -1.3 | -1.3 | 21.2 | /
Cc1cccc(NC(=O)NC2CCCc3ccccc32)c1 (stereo not drawn) | -0.3 | 1.5 | 3.8 | 0.3 | -15.5 | 1.0
CC(=O)c1cc2c(cc1NC(=O)CN1CCCCCCC1)OCO2 | i | / | 22.9 | 0.6 | -4.4 | -2.4
Cc1cc([N+](=O)[O-])nn1Cc1noc(C(=O)NCCCn2ccnc2)n1 | -0.3 | -2.2 | 7.4 | 0.8 | 38.4 | -1.3
CCOc1cccc(/C=N/NC(=S)Nc2cc(S(=O)(=O)N3CCOCC3)ccc2N2CCOCC2)c1O | -0.3 | -1.8 | 20.1 | 59.5* | -0.9 | /
Cc1ccc(S(=O)(=O)Nc2cccc(C(=O)N3CCOCC3)c2)c(C)c1NS(C)(=O)=O | i | 1.0 | 6.8 | -0.9 | 59.1* | /
CCCS(=O)(=O)NC(=O)C1(C)CCN(C(=O)c2ccco2)C1 (stereo not drawn) | 0.2 | 11.5* | -10.2 | / | / | -2.2
COc1ccc(/C=C(/NC(=O)c2cccs2)C(=O)NC(C)(C)C)cc1OC | i | -1.1 | 3.8 | 0.4 | 13.9 | -2.1
C=CCN1C(=O)OC2(CCCCC2)C1(C)O (stereo not drawn) | i | / | 1.9 | 0.5 | 8.2 | -1.5
C[C@H]1CN([C@@H](C)CO)S(=O)(=O)c2ccc(-c3ccncc3)cc2O[C@H]1CN(C)Cc1ccc(Oc2ccccc2)cc1 | / | 12.4* | / | / | / | -0.9
CN1C(=S)SC2CS(=O)(=O)CC21C (stereo not drawn) | -0.7 | -0.9 | -4.7 | 0.1 | 25.7 | -2.6
COc1ccc(CCn2c(-c3ccc(F)cc3)nc3c(c(=O)c4ccccc4n3C)c2=O)cc1OC | i | 0.6 | 1.4 | / | 13.1 | -2.2
O=c1c(Br)ccc(Br)cc1Br | i | 1.1 | 3.4 | 76.7* | / | 1.1
C=CCn1c(SCC(=O)N2CC(=O)Nc3ccccc32)nc2scc(-c3ccccc3)c2c1=O | 0.4 | 16.2* | 29.0 | 0.1 | 6.8 | 0.0
CCN1CCN(C(C(=O)NC2CCCCC2)C2CC2)CC1 (stereo not drawn) | / | 0.3 | / | / | / | 0.6
CCN1C(=O)[C@H]2[C@@H](c3ccc(OC)cc3)N[C@]3(CCCN(Cc4ccccc4)C3=O)[C@H]2C1=O | -1.1 | 0.0 | -1.1 | / | / | 0.3
Cc1cc(CNC(=O)COC(=O)c2ccc(Cl)c(N)c2)cc(C)c1O | -0.6 | 1.7 | 2.2 | 105.1* | / | 0.1
Cn1c(Cn2c(=O)sc3ccccc32)nnc1SCC(=O)N1CCOCC1 | -0.2 | 2.5 | 7.4 | -0.3 | 17.8 | -1.0
O=C(N/N=C/c1cccc([N+](=O)[O-])c1)c1ccc(Br)cc1 | -0.3 | 10.9* | 9.6 | -0.4 | 56.9* | /
CCOC(=O)[C@@H]1[C@H]2COc3cc(OC)ccc3[C@@H]2N2C(=O)N(c3cccc(Cl)c3)C(=O)[C@]12C | i | / | 7.1 | -0.2 | 8.9 | -2.3
CCCCOc1ccc(NC(=O)Nc2nnc(C)s2)cc1 | -0.7 | -0.8 | 4.6 | -0.8 | 57.3* | -0.4
CSc1ccc(/C=N/NC(=O)CN2CCN(Cc3ccc(Cl)cc3)CC2)cc1 | -0.1 | -0.5 | 30.8 | -1.6 | 11.5 | /
Cc1ccc(C(=O)NNC(=O)CSc2nnc3c(n2)[nH]c2ccc(F)cc23)cc1 | / | / | 1.8 | -0.8 | 56.7* | -1.5

Bioassay records deposited in PubChem BioAssay by several laboratories.
